Experiment [1] in a line: qHTS for Hypoxia signaling pathway (HIF-1) antagonists against the NCATS CANVASS Library (AID 1347374).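 For activity change, negative = inhibition: HRE-bla ME-180 cells stimulated with cobalt chloride to stabilize HIF-1alpha; % is set by controls: 0 for no effect and ±100 for the full control effect.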 Note: nearly all actives have a fitted effect of over 60% in size. Note: potency is the fitted concentration of half-maximal effect. The essentials:
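Antagonism scored as loss of CoCl2-driven (60 uM stock added) HRE beta-lactamase signal, read by CCF4 FRET at 460/530 nm. Compounds were tested in an 11-point series on ME-180 reporter cells for 17 hrs at 37C, with parallel CellTiter-Glo cytotoxicity.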
A general note: In qHTS, concentration-response curves come from the screen itself.

Experiment [2] can be described thus: qHTS for Antimalaria activity screened against the NCATS CANVASS Library (AID 1347380).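 For activity change, negative = inhibition: Plasmodium falciparum strain Dd2 asexual parasites grown in red blood cells.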 Note: nearly all actives have a fitted effect of over 40% in size. Note: potency is the fitted concentration of half-maximal effect. The essentials: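 Compounds are titrated over 11 concentrations onto Dd2 parasite cultures (0.3% parasitemia, 2.5% hematocrit). Growth over 72 h at 37C in low oxygen is measured as SYBR Green DNA fluorescence after lysis.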
The nature of experiment [3]: qHTS for activators of Nrf2/ARE signaling pathway screened against the NCATS CANVASS Library (AID 1347391). Note: nearly all actives have a fitted effect of over 60% in size. Note: potency is the fitted concentration of half-maximal effect. The essentials:
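Beta-lactamase reporter signal, read as 460 and 530 nm emission under 405 nm excitation after 2 h CCF4 loading, reflected ARE activation in HepG2 cells treated 16 h with an 11-point series.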

Experiment [4] in a line: qHTS for inhibitors of Wild type Zika virus screened against the NCATS CANVASS Library (AID 1347396).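 Note: ATP luminescence of surviving cells so rescue from viral cell killing; % is set by controls: 0 for no effect and ±100 for the full control effect.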 The essentials:
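Luminescent CellTiter Glo read-out of virus-induced cytotoxicity, 72 h post-infection, in Vero 766 cells. Compounds were tested at 11 concentrations; uninfected, vehicle-treated wells defined 100% inhibition.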

Experiment [5] in a line: HEK-293 Cancer Cell Toxicity qHTS against the NCATS CANVASS Library (AID 1347355). Note: nearly all actives have a fitted effect of over 65% in size. Note: potency is the fitted concentration of half-maximal effect. The essentials: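 First, 1000 cells go into each well and rest for 4 hours. Next, an 11-point dilution range is pinned in. Plates then incubate 72 hours before CellTiter-Glo addition and luminescence reading.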
A short description of experiment [6]: KB-8-5-11 Cancer Cell Toxicity qHTS against the NCATS CANVASS Library (AID 1347364). Note: nearly all actives have a fitted effect of over 75% in size. Note: potency is the fitted concentration of half-maximal effect. The essentials:
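Terse: KB-8-5-11, 500 cells/well, 72 hr, 37C/5% CO2, 11-pt titration, CellTiter-Glo readout; confirmatory runs ± 1uM tariquidar in medium.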

The nature of experiment [7]: qHTS for Inflammasome Signaling Inhibitors: IL-1-beta AlphaLISA screen against the NCATS CANVASS Library (AID 1347379).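 For Potency: secreted IL-1B measured as AlphaLISA emission at 615 nm; potency is the fitted concentration of half-maximal effect.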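 For activity change, negative = inhibition: secreted IL-1B measured as AlphaLISA emission at 615 nm; % is set by controls: 0 for no effect and ±100 for the full control effect; lower signal means less IL-1B release which is the wanted effect.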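 Note: human THP-1 cells primed with LPS then triggered with ATP.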 The essentials: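 Secreted IL-1B from human THP-1 cells quantified by AlphaLISA 16 hr after compound addition (final up to 57.5 uM). A 1 hr compound pretreatment preceded inflammasome activation with 250 ng/mL LPS plus 1.25 mM ATP (final).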
Experiment [8] in a line: UWB1.289 Cancer Cell Toxicity qHTS against the NCATS CANVASS Library (AID 1347347). Note: nearly all actives have a fitted effect of over 60% in size. Note: potency is the fitted concentration of half-maximal effect. The essentials: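 1000 cells/well seeded and rested 4 h at 37 °C before pin transfer of compounds in an 11-pnt series. Exposure 72 h at 37 °C/5% CO2; viability by CellTiter-Glo luminescence after 15 min at room temperature.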
Experiment [9] can be described thus: Secretion counterscreen for inhibitors of the SERCaMP assay screened against the NCATS CANVASS Library (AID 1347390). For activity change, negative = inhibition: % is set by controls: 0 for no effect and ±100 for the full control effect.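 Note: light from luciferase secreted into medium read as a measure of general secretion.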 Note: potency is the fitted concentration of half-maximal effect. In a few lines:
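Natural products are titrated in an 11-point series up to 77 uM onto SH-SY5Y-GLuc STOP cells for 20 h. Secreted reporter activity is measured as coelenterazine-driven luminescence, with Brefeldin A on each plate.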

A short description of experiment [10]: qHTS Assay for Lipid Storage Modulators (AID 1519; calls by dose curve). The conditions noted are these: Drosophila S3 cells, BODIPY lipid droplet/cell ratio, laser cytometry, cells loaded with oleic acid; for activity change, negative = inhibition: at 57.5 µM (top of the series). The essentials: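 Cells seeded at 5,000 per well were treated with compounds over a concentration series and loaded with oleic acid (400 uM, as added). Lipid droplet fluorescence (488 nm excitation, 500-530 nm channel) was read by laser-scanning cytometry and normalized to 20 uM Triacsin C.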

Experiment [11] addresses Calcium and integrin-binding protein 1 (Homo sapiens) (UniProt Q99828). The experiment is described as follows: Primary qHTS for Identification of Calcium Integrin Binding Protein 1 (CIB1) Competitor (AID 1508620). Note: top concentration of the series differs between compounds; % is set by controls: 0 for no effect and ±100 for the full control effect. In a few lines: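 Fluorescence polarization competition: GST-tagged CIB1 (1 uM final) preincubated with compound 15 min at room temperature, then FITC-labelled alphaIIb peptide (100 nM final) added. After 15 min at room temperature, polarization read at Ex 480/Em 540.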

Experiment [12] can be described thus: Confirmation and Secondary Assay for Modulators of Hemoglobin Beta Chain Splicing at IVS2 654 locus (AID 910).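 Note: HeLa cells stably carrying EGFP split by mutant beta-globin IVS2-654 intron; % of control where 0% means no effect.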 The essentials: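 HeLa cells stably expressing EGFP interrupted by β-globin IVS2-654 intron, seeded overnight in Opti-MEM/2% FCS, then treated 2 days at 37 °C. Restored splicing read as total peak GFP intensity per well by laser scanning cytometry (488 nm excitation, 500–520 nm emission); 500 nM antisense PNA as control.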

Experiment [13] is described as follows: Confirmation and Secondary Assay for Modulators of Hemoglobin Beta Chain Splicing at IVS2 705 locus (AID 930).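 Note: HeLa cells stably expressing the EGFP-705 splicing reporter; GFP fluorescence per well restored by corrected splicing of the IVS2-705 intron in EGFP; % of control where 0% means no effect.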 In a few lines:
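HeLa cells stably carrying EGFP interrupted by mutant beta-globin intron 2 (IVS2-705) treated 2 days at 37C with compound; 500 nM antisense PNA as control. Correct splicing read as total peak GFP intensity per well by laser-scanning cytometry.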

Experiment [14] can be described thus: qHTS to identify inhibitors of the type 1 interferon - major histocompatibility complex class I in skeletal muscle: primary screen against the NCATS Mechanism Interrogation Plate v5.0 (MIPE) Libary (AID 1347411).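 Note: plate controls were vehicle for no effect and reference inhibitor for full effect; nearly all actives have a fitted effect of over 65% in size.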 In a few lines:
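Seed engineered human myoblasts (HLA-B HiBit) in medium without dexamethasone containing 4 ng/ml IFN-beta; after 1 hr add compound titrations (top 46 uM final). Incubate 24 hrs at 37 C, lyse 10 min with HiBiT reagent, read luminescence.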

A short description of experiment [15]: Primary qHTS for inhibitors of nuclear receptor binding SET domain protein 2 (NSD2) in an isogenic RCH-ACV NSD2 p.E1099K mutant (9B) (AID 1645876). Note: nearly all actives have a fitted effect of over 70% in size.
Experiment [16] can be described thus: Primary qHTS for inhibitors of nuclear receptor binding SET domain protein 2 (NSD2) in an RCH-ACV wild type WT cells (2C) (AID 1645877). Note: nearly all actives have a fitted effect of over 70% in size.
The mark [17] stands for this setting: measured here: cell count channel max response.
Where [18] appears, read: measured here: lipid channel max response.

Each structure is given as a SMILES string. Results filed as inconclusive are left out. Calls of active or inactive are those of the source. Unless noted, calls come from the whole dose curve; as a rule, active = well fitted curve in the direction sought with a large enough effect; inconclusive = small, poorly fitted or top-dose-only effect, or another doubt; inactive = no such curve, though single readings can be large; an effect the other way counts as inactive or inconclusive.

Calcium and integrin-binding protein 1 (Homo sapiens), sequence (Q99828 whole entry, looked up): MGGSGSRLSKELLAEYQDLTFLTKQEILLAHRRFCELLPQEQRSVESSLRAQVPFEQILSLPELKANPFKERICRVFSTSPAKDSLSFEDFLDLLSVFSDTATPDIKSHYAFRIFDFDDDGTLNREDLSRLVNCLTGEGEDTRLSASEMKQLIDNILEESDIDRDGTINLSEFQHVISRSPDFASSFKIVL

Consider `C=C1[C@@]2(C)CC3C4(C)CCC(O)C(C)(C)C4CCC3(C)[C@]1(C(=O)OC)C(=O)C(C)(O)C2=O` (some centres undefined), for which the Potency result in experiment [1], in experiment [2] and in [3] was “inactive” each time. Besides, the result in experiment [4] was inactive.
In the case of `O=C1OC(CCO)c2cccc(O)c21` (centres undefined), the Potency result in experiment [5], in experiment [6], in experiment [1], in [7] and in experiment [2] was “inactive” each time.
Turning to `CC(CCC[C@]1(C)C(=O)C=C[C@@]23C[C@]4(C)O[C@@H](C[C@@H]4[C@H]2O)C31)C(=O)O` (some centres undefined), the Potency result in experiment [8], in experiment [6], in [7] and in [9] was “inactive” in each case.
On to `C/C=C(/CO)C(=O)O[C@@H]1[C@H](O)[C@@H](C(=O)OC)O[C@@H]2C[C@H]3OC(n4cnc5c(N)ncnc54)[C@H](OC)[C@H]3O[C@@]12O` (some centres undefined), for which the Potency result in experiment [8], in [1], in experiment [7], in experiment [2] and in experiment [9] was “inactive” each time. In addition, in [3], the Potency is 18.6 µM (active).
On to `CC(=O)N[C@H](C)c1nc(/C=C/C=C/C(=O)CC2CC(=O)CC[C@]2(C)O)cs1` (some centres undefined), for which the Potency entry in experiment [5], in [2], in [9] and in experiment [3] was “inactive” each time. Moreover, the call in experiment [4] was inactive.
In the case of `C[C@@]12C[C@@H](C[C@@H]3C(=O)O[C@@H](c4ccoc4)[C@H](OC(=O)c4ccccc4)[C@@H]31)OC2=O`, the Potency entry in experiment [8], in [6], in experiment [7], in experiment [2] and in experiment [9] was “inactive” throughout. Besides, the compound was called inactive in experiment [4].
Regarding `COC(=O)c1cccc2oc(-c3cccc4oc(-c5c(C)cccc5O)nc34)nc12`, the Potency was 5.29 µM (active) in [8], 0.941 µM (active) in [1] and 1.86 µM (active) in [3]. For the same compound, the Potency entry in [5], in [7] and in experiment [9] was “inactive” in each case. Besides, in experiment [4], the outcome was inactive.
Consider `COc1c(O)cc(O)c2c(=O)cc(-c3ccccc3)oc12`, for which the Potency in experiment [1] is 10.6 µM (active). For the same compound, the Potency result in experiment [2] is “inactive”.
On to `COc1ccc(-c2oc3cc(OC)cc(OC)c3c(=O)c2O)cc1`, for which the Potency in [8] was 18.8 µM (active); in experiment [5], 18.7 µM (active). Also, the Potency entry in [7] was “inactive”.
Consider `C/C(=C\[C@@H](C)CC/C=C/CC/C=C/C(=O)O)[C@H](O)[C@H](C)C(=O)CCCC1CC(=O)NC(=O)C1`, for which the Potency entry in [6], in [1], in [2] and in experiment [9] was “inactive” in each case. Further, in [4], the compound was classed as inactive.
Consider `C=C(Cl)[C@](Cl)(CBr)CC[C@@H](Br)C(C)(C)Cl`, for which the Potency was 14.9 µM (active) in experiment [8] and 9.35 µM (active) in experiment [5]. The Potency result in [9] is “inactive”. In experiment [4], the result was inactive.
In the case of `C/C(=C\[C@@H](C)CC/C=C/CC/C=C/C(=O)O)[C@@H](O)[C@H](C)C(=O)CCCC1CC(=O)NC(=O)C1`, the Potency entry in experiment [7] and in experiment [2] was “inactive” throughout. Besides, the compound was classed as inactive in [4].
As to `O=C1CC(c2ccc(O)cc2)Oc2cc(O)ccc21` (centres undefined), the Potency result in experiment [5], in [6], in experiment [1], in [7] and in experiment [2] was “inactive” each time. The compound was called inactive in experiment [4].
With `CC(=O)c1c(C)cc2c(c1O)C(=O)c1c(O)cc(O)cc1C2=O`, the Potency entry in [6], in experiment [1], in [7], in experiment [2], in experiment [9] and in experiment [3] was “inactive” throughout. Moreover, in experiment [4], the compound was classed as inactive.
As for `CN1CC[C@@]2([C@@]34CCN(C)[C@@H]3Nc3ccccc34)c3ccccc3N[C@@H]12`, the Potency result in experiment [5], in experiment [1], in experiment [7], in experiment [9] and in experiment [3] was “inactive” each time. Further, the Potency in experiment [2] was 0.211 µM (active).
With `C=C(C)C(=O)O[C@H]1C[C@@]2(C)OC(=CC2=O)/C(C)=C\[C@H]2OC(=O)C(=C)[C@H]12`, the Potency in experiment [5] is 1.05 µM (active); in experiment [6], 2.96 µM (active); in experiment [7], 1.37 µM (active); in experiment [2] it was 0.265 µM (active); in experiment [9], 3.05 µM (active).
On to `C[C@@]1(CCC(=O)Nc2c(O)ccc(C(=O)O)c2O)C(=O)C=C[C@]23C[C@H]4C[C@H](O[C@@]4(C)C2)C31` (some centres undefined), for which the Potency result in experiment [5], in [6], in experiment [7] and in [3] was “inactive” throughout.
In the case of `C=C[C@@](C)(O)CC[C@@H]1[C@@]2(C)CCCC(C)(C)[C@@H]2CC[C@@]1(C)O`, the activity change, negative = inhibition in experiment [10] is -12.3% (inactive). Moreover, the max response was -15% in [10] (setting [17]) and -21.7% in [10] (setting [18]).
For `O=C(/C=C\n1cnc(-c2cc(C(F)(F)F)cc(C(F)(F)F)c2)n1)NNc1cnccn1`, the Potency entry in [11] is “inactive”.
With `COC1=C(OC)C(=O)C(C/C=C(\C)CC/C=C(\C)CC/C=C(\C)CC/C=C(/C)CC/C=C(\C)CC/C=C(\C)CC/C=C(\C)CC/C=C(\C)CC/C=C(\C)CCC=C(C)C)=C(C)C1=O`, the result in experiment [12] and in experiment [13] was inactive. In addition, the activity change, negative = inhibition in experiment [10] is 8.3% (inactive). Besides, the max response in experiment [10] (setting [17]) came to 17.1%; in [10] (setting [18]), 27.6%. Also, the Potency entry in experiment [14], in experiment [15] and in [16] was “inactive” in each case.

For the origin of these results see PubChem BioAssay (NCATS).
